The record followed here is PubChem BioAssay (NCI).

This is part of a sample that, as a whole, favours compounds with a hit. Of some 79,000 tested, about 15% had one in any assay. Unmarked numbers belong to inactive results. Activity calls are given as the source filed them. No stated cut-off is given here; in the data, active means growth inhibition above about 70%; inactive means the rest.

The nature of the first test: NCI Yeast Anticancer Drug Screen. Data for the rad50 strain (AID 155).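 Further: 0% = growth of vehicle-only cultures of the same strain.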 To be noted: S. cerevisiae rad50 strain growth inhibition; at 3.7 µM; hits give high values. Put shortly:
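Inhibition values express reduced yeast growth in compound-treated cultures relative to vehicle-treated controls.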
With `CCCc1cc(C(=O)OCC)cc(CCC)c1O`, the growth inhibition was -49%.
On to `CC(C)[N+]([O-])(CCCNc1c2ccccc2nc2cccc([N+](=O)[O-])c12)C(C)C`, for which the growth inhibition was 57%.
`COc1cc2c3c(cccc3c1)C(=O)N(CCN(C)C)C2=O`: the growth inhibition was 0%.
Still for that read-out and setting: next, `NC(=O)NN=C(CS)CS`: 30%; `Cc1ccc(NC(=O)/C(Cl)=C(\Cl)C(=O)O)cc1C`: 7%; `CCN(CC)CC[n+]1ccc2c(C)c3[nH]c4ccc(O)cc4c3c(C)c2c1`: 42%.
On the same count and under the same terms, next, `CC(CC(C)(C)[N+](C)(C)C)[N+](C)(C)C` (stereo not drawn): 1%; `COc1ccc(OC)c2cc3ccccc3cc12`: -1%.
The same measure, in the same setting: next, `Nc1ncncc1C(C1=C(O)COC1=O)C1=C(O)COC1=O`: 2%; `CSC1=NNC(SC)=NN1`: 0%.
Take `Cc1c(Cl)ccc2c1S(=O)(=O)c1cccc(Cl)c1-2`: the growth inhibition was -9%.
On the same count and under the same terms, next, `[O-][n+]1c2ccc(O)cc2nc2ccc(Cl)cc21`: 24%; `COc1ccc2ccc3ccccc3c2c1C=O`: 23%; `Nc1ccc2c(c1)C(=O)c1cccc(N)c1C2=O`: 45%.
Still for that read-out and setting: the value for `O=C(c1ccc(Cl)cc1Cl)C(Cl)Cl` was 11%.
For `COc1cc(C(=O)/C=C/c2ccccc2O)ccc1O`, the growth inhibition is 32%.
As for `O=Cc1cccc2ccc3ccccc3c12`, the growth inhibition is -12%.
On the same count and under the same terms, the value for `O=C(Nc1ccc(Cl)cc1)OCC#CCCl` was -9%; that for `Cn1ccnc1Oc1ccc(Cl)cc1` was -9%; that for `c1ccc2c(c1)C(=NCCCN1CCCCCC1)c1cccn1-2` was -8%.
In the case of `C/C(=N\O)C1CC2C=C(C#N)C1N(Cc1ccccc1)C2` (stereo not drawn), the growth inhibition was -3%.
The same measure, in the same setting: the value for `O=[N+]([O-])C(=C(Sc1ccccc1)Sc1ccccc1)C(Cl)=C(Cl)Cl` was 8%; that for `CCCCCCCCCC/C=C\C(=O)O` was 10%.
The same measure, in the same setting: next, `COc1ccc(N=C2C(=O)Nc3ccc(Br)cc32)cc1`: -14%.
Same read-out and setting: next, `COc1ccccc1C(=O)OCC1CCCN2CCCCC12` (stereo not drawn): 8%.
Take `CC(C)(Br)C(=O)/C=C/c1ccc(Cl)c(Cl)c1`: the growth inhibition was 3%.
Still for that read-out and setting: next, `Nc1ccccc1CC(O)C(=O)O` (stereo not drawn): 13%; `CC(=O)N/N=C/C(C)(C)C(C)(C)/C=N/NC(C)=O`: -6%.
On the same count and under the same terms, next, `CN(C)c1nc2sc3c(c2c(=O)o1)CCCC3`: 6%.
On the same count and under the same terms, next, `CC(C)OC(=O)Oc1ccccc1OC(=O)OC(C)C`: -3%; `Cc1ccc(N)c(S)c1`: -27%.
As for `O=C(O)c1ccccc1NC(=S)c1ccccc1`, the growth inhibition is -26%.
The same measure, in the same setting: the value for `COC(=O)c1ccc(NCC2=CC(=O)C=CC2=O)cc1O` was 32%.
For the molecule `NC(N)=N/N=C\c1c2ccccc2cc2ccccc12`, the growth inhibition is -17%.
Still for that read-out and setting: next, `COC(=O)CSSCc1ccc([N+](=O)[O-])cc1`: 20%.
On the same count and under the same terms, next, `CCS(=O)(=O)c1ccc(/C=C/C=N/NC(=S)NCC(C)C)cc1`: 3%; `N#CC(C(=O)Nc1ccccc1)C1=C(Cl)C(=O)c2ccccc2C1=O` (stereo not drawn): 38%.
Same read-out and setting: next, `C[C@H](CCC(=O)NN)[C@H]1CC[C@H]2[C@@H]3CC[C@@H]4C[C@H](O)CC[C@]4(C)[C@H]3CC[C@]12C`: 1%; `CC[n+]1ccc2c(C)c3[nH]c4ccc(O)cc4c3c(C)c2c1`: 16%.

The test is the same for the next values; noted with them: S. cerevisiae rad50 strain growth inhibition; at 5.0 µM (retest, dose inferred, filed as 0.5); hits give high values.
On to `CCCc1cc(C(=O)OCC)cc(CCC)c1O`, for which the growth inhibition was 5%.
The same measure, in the same setting: the value for `CC(C)[N+]([O-])(CCCNc1c2ccccc2nc2cccc([N+](=O)[O-])c12)C(C)C` was 70% (active); that for `COc1cc2c3c(cccc3c1)C(=O)N(CCN(C)C)C2=O` was 23%; that for `NC(=O)NN=C(CS)CS` was 4%.
Same read-out and setting: the value for `Cc1ccc(NC(=O)/C(Cl)=C(\Cl)C(=O)O)cc1C` was 13%; that for `CCN(CC)CC[n+]1ccc2c(C)c3[nH]c4ccc(O)cc4c3c(C)c2c1` was 36%.
Same read-out and setting: next, `CC(CC(C)(C)[N+](C)(C)C)[N+](C)(C)C` (stereo not drawn): 25%.
As to `COc1ccc(OC)c2cc3ccccc3cc12`, the growth inhibition was 52%.
The same measure, in the same setting: the value for `Nc1ncncc1C(C1=C(O)COC1=O)C1=C(O)COC1=O` was -10%.
The same measure, in the same setting: the value for `CSC1=NNC(SC)=NN1` was 49%.
Same read-out and setting: next, `Cc1c(Cl)ccc2c1S(=O)(=O)c1cccc(Cl)c1-2`: 100% (active).
As for `[O-][n+]1c2ccc(O)cc2nc2ccc(Cl)cc21`, the growth inhibition was -5%.
Turning to `COc1ccc2ccc3ccccc3c2c1C=O`, the growth inhibition is 9%.
Still for that read-out and setting: the value for `Nc1ccc2c(c1)C(=O)c1cccc(N)c1C2=O` was 51%.
Same read-out and setting: the value for `O=C(c1ccc(Cl)cc1Cl)C(Cl)Cl` was 46%.
On to `COc1cc(C(=O)/C=C/c2ccccc2O)ccc1O`, for which the growth inhibition was 33%.
With `O=Cc1cccc2ccc3ccccc3c12`, the growth inhibition was -102%.
Still for that read-out and setting: the value for `O=C(Nc1ccc(Cl)cc1)OCC#CCCl` was 8%; that for `Cn1ccnc1Oc1ccc(Cl)cc1` was -121%.
On the same count and under the same terms, next, `c1ccc2c(c1)C(=NCCCN1CCCCCC1)c1cccn1-2`: -3%; `C/C(=N\O)C1CC2C=C(C#N)C1N(Cc1ccccc1)C2` (stereo not drawn): -6%.
The same measure, in the same setting: next, `O=[N+]([O-])C(=C(Sc1ccccc1)Sc1ccccc1)C(Cl)=C(Cl)Cl`: 5%; `CCCCCCCCCC/C=C\C(=O)O`: 39%; `COc1ccc(N=C2C(=O)Nc3ccc(Br)cc32)cc1`: 50%.
As to `COc1ccccc1C(=O)OCC1CCCN2CCCCC12` (stereo not drawn), the growth inhibition is 21%.
As to `CC(C)(Br)C(=O)/C=C/c1ccc(Cl)c(Cl)c1`, the growth inhibition is 17%.
For the molecule `Nc1ccccc1CC(O)C(=O)O` (stereo not drawn), the growth inhibition is -15%.
The same measure, in the same setting: next, `CC(=O)N/N=C/C(C)(C)C(C)(C)/C=N/NC(C)=O`: 4%; `CN(C)c1nc2sc3c(c2c(=O)o1)CCCC3`: -4%; `CC(C)OC(=O)Oc1ccccc1OC(=O)OC(C)C`: 1%.
Still for that read-out and setting: next, `Cc1ccc(N)c(S)c1`: 1%; `O=C(O)c1ccccc1NC(=S)c1ccccc1`: 53%; `COC(=O)c1ccc(NCC2=CC(=O)C=CC2=O)cc1O`: 12%.
The same measure, in the same setting: next, `NC(N)=N/N=C\c1c2ccccc2cc2ccccc12`: 22%; `COC(=O)CSSCc1ccc([N+](=O)[O-])cc1`: 15%; `CCS(=O)(=O)c1ccc(/C=C/C=N/NC(=S)NCC(C)C)cc1`: 5%.
Take `N#CC(C(=O)Nc1ccccc1)C1=C(Cl)C(=O)c2ccccc2C1=O` (stereo not drawn): the growth inhibition is 9%.
For `C[C@H](CCC(=O)NN)[C@H]1CC[C@H]2[C@@H]3CC[C@@H]4C[C@H](O)CC[C@]4(C)[C@H]3CC[C@]12C`, the growth inhibition is 12%.
In the case of `CC[n+]1ccc2c(C)c3[nH]c4ccc(O)cc4c3c(C)c2c1`, the growth inhibition was 58%.
